# Measurements published in article PMC5540273 (PLoS ONE, 2017).
# Tests used:
# [1] = system: PIK3CG
# [2] = system: PIP5K1C
# [3] = system: T1, PIP5K2C
# T1 construct: gene PIP4K2C
# [4] = system: T2, PKAC-beta
# T2 construct: gene PRKACB
# [5] = system: PRKCI
# [6] = system: PKN1
# [7] = system: T3, PIK4CB
# T3 construct: gene PI4KB
# [8] = system: PIK3CD
# [9] = system: PLK2
# [10] = system: PIKFYVE
# 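Note: kd values determined as follow-up on hits from a single-replicate KINOMEscan panel screen.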
structure (smiles),measurement,setting,value
Fc1ccc(-c2nc3n(c2-c2ccncc2)CCS3)cc1 [GI98581],Kd,[1],> 10 µM
CS(=O)(=O)Cc1ccc(Nc2nccc(-c3c(-c4cccc(NC(=O)C5CCCCC5)c4)nn4ncccc34)n2)cc1 [GSK350559],Kd,[2],> 10 µM
same,Kd,[3],0.06 µM
O=C1NC(=O)C(c2ccc(Cl)cc2)=C1Nc1cccc(Cl)c1 [SB-317651],Kd,[4],> 10 µM
CNC(=O)c1ccc(C)c(-n2c(C)cc(OCc3ccc(F)cc3F)c(Br)c2=O)c1,Kd,[5],> 10 µM
CC[C@@H]1CO[C@H](C(=O)Nc2ccccc2)CN1c1cc(-c2ccc3c(N)n[nH]c3c2)nc(NC)n1 [GSK2376236],Kd,[6],> 10 µM
Cc1c(Cn2c3ccccc3n3c(=O)cc(N4CCOCC4)nc23)cccc1C(F)(F)F [GSK2306394],Kd,[7],> 10 µM
same,Kd,[6],> 10 µM
Nc1nccc(-c2c(-c3ccc(F)cc3)ncn2C2CCN(Cc3ccccc3)CC2)n1 [SB-219980],Kd,[3],0.093 µM
Cc1c(Cn2c(C)c(C)n3c(=O)cc(N4CCOCC4)nc23)cccc1C(F)(F)F [GSK2328680],Kd,[8],0.62 µM
same,Kd,[9],> 10 µM
CN1c2ccc(-c3ccc(C(N)=O)cc3)cc2-c2[nH]ncc2S1(=O)=O,Kd,[2],6.4 µM
COc1cccc(NC(=O)Nc2ccc(C)c(-c3ccc(C(=O)Nc4ccncc4)cc3)c2)c1 [GSK1398474],Kd,[1],> 10 µM
NS(=O)(=O)c1cccc(N/C=C2\C(=O)Nc3ccc(S(=O)(=O)Cc4c(Cl)cccc4Cl)cc32)c1 [GSK398099],Kd,[7],1.2 µM
CCc1ccc(-c2ccc3c(c2)-c2n[nH]cc2S(=O)(=O)N3C)cc1,Kd,[10],> 10 µM
CC(=O)c1c(C)c2cnc(Nc3ccn(C)n3)nc2n(C2CCCC2)c1=O,Kd,[3],0.11 µM
